Reference: ChEMBL document CHEMBL1157539, “Thousands of chemical starting points for antimalarial lead identification” (Nature, 2010)
Several values for one entry are separate records, joined by “and”; a condition that tells them apart may be missing. Equal values may be shown once. The full ranking holds about 13,000 compounds; the median of “IFI” is about 4, and the highest 2% start at about 17. What follows is part of a selection rich in the highest values, with near analogues and random picks from the rest.

Assay: GSK_TCMDC: Inhibition Frequency Index (IFI). The number of non-kinase HTS assays where a compound showed > 50 % inhibition, expressed as a percentage of the number of such assays in which the compound was tested
Format: functional
`Cc1csc(-c2ccc3[nH]cc(C4=CCN(C)CC4)c3c2)n1` gave an IFI of 0%.
Compound `CCCCCOc1ccc(CC(C)NCC(O)c2cccc(Cl)c2)cc1` (stereo not given) has an IFI of 4.86%.
Work on `CNCCN(C)C(=O)Oc1c(Br)c(C)nc(C)c1-c1ccc(Oc2ccc(OC(F)(F)F)cc2)cc1` yielded an IFI of 12.4%.
With `O=C(Nc1ccccc1C(F)(F)F)NC1CCC(CN2CCC(c3c[nH]c4ccccc34)CC2)CC1` (stereo not given) the IFI was 4.29% and 2.14%.
With `CCCCCCCCNCC(O)c1ccc(Cl)c(Cl)c1` (stereo not given) the IFI was 11.1%.
In the case of `O=C(/C=C/c1ccccc1Cl)NC1CCC(CN2CCC(c3c[nH]c4ccccc34)CC2)CC1` (stereo not given), the IFI is reported as 5.04% and 6.94%.
With `COc1cccc(O)c1CNCC(O)c1cccc(C(F)(F)F)c1` (stereo not given) the IFI was 0.78%.
For `CCCCCCC(C)(C)c1cc(O)c2c3c(c(=O)oc2c1)CCN(Cc1ccccc1)C3`, the IFI was 2.22%.
Work on `O=C(NC1CCC(CN2CCC(c3c[nH]c4ccccc34)CC2)CC1)c1cc2cccc([N+](=O)[O-])c2[nH]1` (stereo not given) yielded an IFI of 3.65%.
`COC(C(=O)OCCC1CCCN1C)(c1ccccc1)c1ccccc1` (stereo not given) gave an IFI of 2.19%.
`COC(C(=O)OCCC1CCCN1C)(c1ccccc1)C1CCCCC1` (stereo not given) showed an IFI of 1.45%.
In the case of `COc1ccc(C=CC(=O)NC2CCC(CN3CCC(c4c[nH]c5ccccc45)CC3)CC2)cc1` (stereo not given), the IFI is reported as 7.19% and 5.04%.
`COc1ccc(N(c2nc(-c3cc(Cl)ccc3Cl)cs2)C2CCNCC2)cc1` showed an IFI of 23.1%.
With `CC(Cc1ccc(OCCCCOc2ccccc2)cc1)NCCC1CCCN1C` (stereo not given) the IFI was 32.5%.
In the case of `CC(=O)Nc1ccc2[nH]cc(C3CCN(CC4CCN(C(=O)/C=C/c5ccc(Cl)c(Cl)c5)CC4)CC3)c2c1`, the IFI is reported as 1.46%.
`CC(Cc1ccc(OCCCCOc2ccccc2)cc1)NCCc1ccccc1Cl` (stereo not given) showed an IFI of 28%.
`CCCCCc1cc(O)c2c(c1)OC(C)(C)CC2C1=CCN(Cc2ccccc2)CC1` (stereo not given) gave an IFI of 2.86%.
In the case of `CC(=O)N(Cc1cccc(-c2cccc(CNCc3ccc4c(c3)OCO4)c2)c1)C1CCN(Cc2ccccc2)CC1`, the IFI is reported as 4.51%.
With `O=C(c1cc(C(F)(F)F)cc(C(F)(F)F)c1)N1CCC(CCN2CCC3(CC2)C(=O)NCN3c2ccccc2)CC1Cc1ccc(Cl)c(Cl)c1` (stereo not given) the IFI was 20%.
Compound `CN(c1cc(NC(=O)c2cccs2)ccn1)C1CCN(Cc2ccccc2)CC1` has an IFI of 2.78%.
Compound `CN(C(=O)OCc1ccccc1)C1CCC(CCN2CCC3(CC2)C(=O)NCN3c2cccc(C(F)(F)F)c2)(c2ccccc2)CC1` (stereo not given) has an IFI of 8.63%.
For `C[C@H](Cc1ccc(OCCCCCCOc2ccccc2)cc1)NC[C@@H](O)c1cc(Br)no1`, the IFI was 13.5%.
Work on `COC(=O)c1ccc(CC(C)NCC(O)c2cccc(OCc3ccccc3)c2)cc1` (stereo not given) yielded an IFI of 5.76%.
With `CC(Cc1ccc(OCc2ccc(CCN(C)C)cc2)cc1)NCCc1cccc(Cl)c1` (stereo not given) the IFI was 5.84%.
For `Cc1cc(NC(=O)[C@@H](Nc2ccc(C#N)c3ccccc23)C2CCCCC2)ccc1F`, the IFI was 3.85%.
`CC(=O)C1(c2ccccc2)CCN(CCC(NC(=O)c2cc(C(F)(F)F)cc(C(F)(F)F)c2)c2ccc(Cl)c(Cl)c2)CC1` (stereo not given) gave an IFI of 1.45%.
`CC[C@H]1CN2CC[C@H]1C[C@H]2[C@H](O)c1cc(-c2ccccc2C)nc2ccc(OC)cc12` showed an IFI of 5.44%.
With `COc1cccc(CC(C)NCC(O)c2cccc(Cl)c2)c1` (stereo not given) the IFI was 1.44%.
`Cn1nc(C(F)(F)F)cc1-c1ccc(C(=O)NC2CCC(CN3CCC(c4c[nH]c5ccccc45)CC3)CC2)s1` (stereo not given) gave an IFI of 6.16%.
`O=C(C=Cc1ccc(F)c(Br)c1)N1CCC(CN2CCC(c3c[nH]c4ccccc34)CC2)CC1` gave an IFI of 6.62%.
Compound `COc1cccc(CCNC(C)Cc2ccc(OCCCCOc3ccccc3)cc2)c1` (stereo not given) has an IFI of 31%.
Work on `CC(Cc1ccc(OCCCCOc2ccccc2)cc1)NCCCn1ccnc1` (stereo not given) yielded an IFI of 32.6%.
Work on `CC(Cc1ccc(OCCOc2ccccc2)cc1)NCC(O)c1cccc(Cl)c1` (stereo not given) yielded an IFI of 6.38%.
Compound `CC(Cc1ccc(OCCCCOc2ccccc2)cc1)NCCCc1nc2ccccc2[nH]1` (stereo not given) has an IFI of 33.3%.
For `CC(Cc1ccc(Oc2ccccc2)cc1)NCC(O)c1cccc(C(F)(F)F)c1` (stereo not given), the IFI was 4.96%.
With `O=C1c2ccccc2CCC1CCN1CC=C(c2c[nH]c3ccccc23)CC1` (stereo not given) the IFI was 2.92%.
`CN1C2CCC1c1cc(NC(=O)c3cc(-c4ccc(Cl)cc4)cs3)ccc12` (stereo not given) gave an IFI of 13.3%.
Work on `CC(Cc1ccc(OC2CCCCC2)cc1)NCC(O)c1cccc(Cl)c1` (stereo not given) yielded an IFI of 21.7%.
In the case of `CC(Cc1ccc(OCCOc2ccccc2)cc1)NCC(O)c1cccc(C(F)(F)F)c1` (stereo not given), the IFI is reported as 2.9%.
In the case of `O=C1Nc2cccc3c2C1(CCCCN1CC=C(c2c[nH]c4ncccc24)CC1)CCC3` (stereo not given), the IFI is reported as 4.41%.
With `C[C@H](Cc1ccc(OCCCCCCOc2ccccc2)cc1)NC[C@H](O)c1cccc(Cl)c1` the IFI was 7.64%.
In the case of `O=C(/C=C/c1ccccc1Cl)NC1CCC(CN2C3CCC2CC(c2c[nH]c4ccccc24)C3)CC1` (stereo not given), the IFI is reported as 6.38%.
`CN(C)CCc1c[nH]c2ccc(C(=O)Nc3ccc(-c4ccncc4)cc3)cc12` gave an IFI of 5.19%.
Compound `CC(Cc1ccc(OCCCCOc2ccccc2)cc1)NCCCN1CCOCC1` (stereo not given) has an IFI of 30.1%.
For `COc1cccc(CN2CCC(CCOC(c3ccccc3)c3ccccc3)CC2)c1O`, the IFI was 3.1%.
`Cc1nc(C)c(-c2ccc(Oc3ccc(OC(F)(F)F)cc3)cc2)c(OC(=O)N(CCNC(C)C)C(C)C)c1Br` gave an IFI of 18%.
In the case of `CC1CN=C(Nc2ncc(Cl)cc2Cl)N1` (stereo not given), the IFI is reported as 0.7%.
Work on `O=C(Nc1ccc(Cl)c(Cl)c1)N1CCC(CN2CCC(c3c[nH]c4ccccc34)CC2)CC1` yielded an IFI of 4.23%.
`CCC1(C)N=C(N)N=C(N)N1c1ccc(Cl)cc1` (stereo not given) gave an IFI of 0%.
With `CCOC(=O)c1c(CN2CCN(C)CC2)n(Cc2ccccc2)c2cc(Br)c(O)cc12` the IFI was 5.56%.
`CNCCCCCCOc1ccc(CC(C)NCC(O)c2cccc(C(F)(F)F)c2)cc1` (stereo not given) gave an IFI of 7.8%.
`CC(Cc1ccc(Oc2ccc(Cl)cc2)cc1)NCC(O)c1cccc(Cl)c1` (stereo not given) gave an IFI of 7.3%.
In the case of `O=C(C=Cc1ccc(Br)cc1)NC1CCC(CN2CCC(c3c[nH]c4ccccc34)CC2)CC1` (stereo not given), the IFI is reported as 6.38%.
`CNCCCN(C)C(=O)Oc1c(Br)c(C)nc(C)c1-c1ccc(Oc2ccc(OC(F)(F)F)cc2)cc1` showed an IFI of 7.41%.
`O=C(Nc1cc(C(F)(F)F)cc(C(F)(F)F)c1)c1cc(Cl)ccc1O` showed an IFI of 33.3%.
In the case of `CC(C)CNCc1ccc(-c2cccc(CN(C(=O)CCC3CCCC3)C3CCN(Cc4ccccc4)CC3)c2)cc1`, the IFI is reported as 9.29%.
`Fc1ccc(N(c2nc(-c3cc(F)cc(C(F)(F)F)c3)cs2)C2CCNCC2)cc1` showed an IFI of 17.1%.
Compound `COc1cccc(C(=O)C2CC2CN2CC=C(c3c(C)[nH]c4ccccc34)CC2)c1` (stereo not given) has an IFI of 3.74%.
Compound `COc1ccc(F)cc1-c1csc(N(c2ccc(F)cc2)C2CCNCC2)n1` has an IFI of 14.4%.
`O=C(NCc1ccccc1)c1nn(CCCN2CCC3(CC2)C(=O)NCN3c2ccccc2)cc1-c1ccc(Cl)c(Cl)c1` gave an IFI of 24.3%.
In the case of `CC(Cc1ccc(NC(=O)[C@H](C)NCCc2cccc(Cl)c2)cc1)NCCc1cccc(Cl)c1` (stereo not given in full), the IFI is reported as 9.35%.
With `Cc1ccc(CC(C)NC[C@H](O)c2cccc(Cl)c2)cc1` (stereo not given in full) the IFI was 4.38% and 0.72%.
`c1ccc(C(OCCC2CCN(Cc3cccc4cccnc34)CC2)c2ccccc2)cc1` gave an IFI of 3.1%.
Compound `CC(Cc1ccc(NC(=O)CCCc2ccccc2)cc1)NCCc1cccc(Cl)c1` (stereo not given) has an IFI of 4.29%.
`N[C@@H](CCN1CCC(c2cccc(O)c2)CC1)Cc1ccc(F)c(F)c1` showed an IFI of 12.1%.
`O=C(c1cc(C(=O)NCc2ccc(Cl)cc2)c(=O)n(Cc2ccc(Cl)cc2)c1)c1cc(Cl)ccc1O` gave an IFI of 0%.
Compound `CC(Cc1ccc(NC(=O)CCNCc2ccccc2)cc1)NCCc1cccc(Cl)c1` (stereo not given) has an IFI of 32.4%.
In the case of `COc1ccc(C2CNCc3c2cc(OC)c(OC)c3Cl)cc1` (stereo not given), the IFI is reported as 2.94%.
For `N#Cc1c(F)cc(N2CCC(NCC[C@H](N)Cc3ccc(F)c(F)c3)CC2)cc1F`, the IFI was 21.9%.
Compound `CC(Cc1ccc(OCc2ccccc2)cc1)NCC(O)c1cccc(Cl)c1` (stereo not given) has an IFI of 15.6%.
Work on `O=C1NCN(c2ccc(O)cc2)C12CCN(CCCC(c1ccc(F)cc1)c1ccc(F)cc1)CC2` yielded an IFI of 4.32%.
In the case of `CC[C@H]1CN2CC[C@H]1C[C@H]2[C@H](O)c1cc(N2CCCC(CO)C2)nc2ccc(OC)cc12` (stereo not given in full), the IFI is reported as 0%.
With `CN1CC=C(c2c[nH]c3ccc(Sc4ccccc4)cc23)CC1` the IFI was 3.7%.
Compound `COc1cc(NC(=O)c2nn(CCCN3CCC4(CC3)C(=O)NCN4c3ccccc3)cc2-c2ccc(Cl)c(Cl)c2)cc(OC)c1OC` has an IFI of 15.4%.
Work on `O=C(NCc1ccc(S(=O)(=O)N2CCC(CN3CCC(c4c[nH]c5ccccc45)CC3)CC2)s1)c1ccccc1` yielded an IFI of 6.85%.
